Measurements as given in PubChem BioAssay (NCI).
The panel holds about 83,000 compounds, 20% with a hit somewhere; the sample as a whole holds those more often.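 The test compound was applied at a single concentration to cells in 96-well plates for 48 hours, and percent growth was recorded.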 Unmarked numbers belong to inactive results. Calls of active or inactive are those of the source. The calls were made as follows: active = growth percent below 10; inactive = the rest.

test system: IGROV1 ovarian; experiment: NCI-60 one-dose screen, 48 h (100 = growth as untreated, 0 = no growth, -100 = all killed); details: 10 µM unless noted

SMILES	growth
COCCOc1cc2ncnc(N3CCN(c4ncc(S(=O)(=O)N5CCCCC5)cn4)CC3)c2cc1OCCOC	99.2%
COC(=O)[C@]1(C)CCC[C@]2(C)[C@H]3C[C@H]4C(C(C)C)=C[C@]3(CC[C@H]21)[C@@H]1C(=O)CC[C@H](OCCC#N)[C@@H]14	67.3%
O=C(O)CCN1C(=O)/C(=C/C(Cl)=C/c2ccccc2)SC1=S	22.6%
O=C(/C=C/c1cccc(Cl)c1)c1ccc(Nc2nc(Nc3ccc(F)cc3)nc(Nc3ccc(Cl)cc3)n2)cc1	113%
CC(C)(Sc1cc(C(C)(C)C)c(O)c(C(C)(C)C)c1)Sc1cc(C(C)(C)C)c(OC(=O)CCCC(=O)O)c(C(C)(C)C)c1	57.4%
Fc1cc2c(cc1Cl)N(c1ncnc3ccc(-c4ccc5n[nH]nc5c4)cc13)CC2	32.2%
CCSC(SCC)c1ccc(Cl)cc1	117%
O=C(Nc1nc2ccc(C(=O)N3CCN(/C=C/c4ccccc4)CC3)cc2s1)c1ccc(NCCc2ccccc2)c([N+](=O)[O-])c1	64.3%
O=S(=O)(Nc1cc(F)cc(Cl)c1)c1ccc(-c2cnc(C3CC3)o2)cc1	30%
COC(=O)c1c(C)nc(C)c2c1C(=O)C(Br)=C(NCc1ccccc1)C2=O	18%
COc1cc2c(c(OC)c1OC)CCC(c1cccc(C(=O)Nc3ccc(C#N)cc3)c1)O2 (stereo not given)	68.9%
O=C1c2ccccc2-c2c1c1c(=O)[nH]c3ccccc3c1n2Cc1ccccc1	71.5%
O=C1c2c(c3c4ccccc4[nH]c3c3ccc4ccccc4c23)C(=O)N1CCN1CCNCC1	58.1%
CC(C)=CCCC(C)c1ccc(C)c2c1OCN(CCCCCO)C2 (stereo not given)	90.4%
COc1ccc(/C=N/NC(=O)c2ccc(-n3cc(-c4ccccc4)nn3)cc2)cc1OC	95.6%
CCN(CC)S(=O)(=O)c1ccc(S(=O)(=O)N2CCC[C@@H](C(=O)N3CCN(c4nc(C(C)C)no4)CC3)C2)cc1	86.2%
Cc1cc(N2CCN(CC(=O)Nc3ccc4c(ccn4C)c3)CC2)nc(N2CCCCCC2)n1	83.5%
COc1ccc(Nc2ncc(Br)c(NCCCNC(=O)c3cccs3)n2)cc1	21%
NC(=O)C(=O)c1ccccc1NC=O	94.8%
N#Cc1ccc2c(c1)C(=O)c1c-2n(CCCN)c(=O)c2cc([N+](=O)[O-])ccc12	-95.6% (active)

SMILES	growth
c1ccc(Cn2cc3c(c2)-c2oncc2CC3)cc1	34.9%
O=C(CSC(=S)n1cnnc1)NC(=O)c1ccccc1	108%
O=C1/C(=C\c2ccc3nccnc3c2)SC(=S)N1CCc1ccc(O)cc1	94.1%
COc1c(B(O)O)cccc1-c1nc2c(F)cc3[nH]ncc3c2c2c1CCCC2	7.11% (active)
COc1c(B(O)O)cccc1-c1cc(C)c2c(ccc3[nH]ncc32)n1	59.1%
CSc1nnc(-c2cc3c([nH]c4ccccc43)c(-c3cccc(O)c3)n2)n1-c1ccccc1	49.9%
C=C1C(=O)O[C@H]2[C@H]1CC/C(Cn1cc(-c3ccccc3)nn1)=C\CC[C@@]1(C)O[C@@H]21	6.52% (active)
C=C(CBr)[C@@H]1CC[C@]2(C(=O)O)CC[C@]3(C)[C@H](CC[C@@H]4[C@@]5(C)CCC(=O)C(C)(C)[C@@H]5CC[C@]43C)[C@@H]12	103%
CCNCCNc1cc(C2CCCCC2)c(C#N)c2nc3ccccc3n12	7.32% (active)
COc1cc2c(c(OC)c1OC)CCC(c1cccc(C(=O)Nc3cccc(Cl)c3)c1)O2 (stereo not given)	63.8%
CCCCCCCC[C@@H]1N[C@@H](C(=O)OC)Cc2c1[nH]c1ccccc21	82.9%
CC(=O)Oc1ccc(/C(=C(\C)c2ccc(Cl)cc2)c2ccc(OCCN3CCCCC3)cc2)cc1	61.8%
COc1ccc2cc1Oc1ccc(cc1)C[C@H]1c3c(cc4c(c3Oc3cc5c(cc3OC)CCN(C)[C@@H]5C2)OCO4)CCN1C	44.3%
CC(=O)c1c(C)nc2ccccc2c1/C=C/c1ccc(F)cc1	85.1%
CN(/C(N)=N/N=C/c1c2ccccc2cc2ccccc12)C1CCCCC1	40.3%
CCOC(=O)n1ccn(C)c1=S	110%
Cc1cn(-c2cc(NC(=O)c3cncc(C#Cc4cnc(N)c5ncccc45)c3)cc(C(F)(F)F)c2)cn1	62.3%
O=C(Cn1cc(CSc2nc3ccccc3o2)nn1)Nc1ccc(F)cc1F	114%
Cc1c2cnccc2c(C)c2c1c1cc(C#N)ccc1n2C	-11.4% (active)
CNC(=O)c1ccccc1Oc1nc(Nc2cc(OC)c(OC)c(OC)c2)ncc1Br	46.8%
